The list is not random: actives were taken first. Their share in the collection is about 1.8%.
KDM4E inh: JMJD2E (human) inhibition | hit rate 1.6% among 230,000 | B2RXH2 | JMJD2E catalytic domain, FDH-coupled NADH fluorescence (FDH is formaldehyde dehydrogenase) | Potency, µM (series often up to 57.1 µM), without a hit: at the top dose activity change, negative = inhibition, hits mostly inhibitors; active = well fitted inhibition curve with a large enough effect, not every such curve was filed as active; inconclusive = small, poorly fitted or top-dose-only effect, or another doubt; inactive = no such curve, though single readings can be large or run the other way;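 also: 0% = wells with enzyme and -100% = buffer wells without enzyme; nearly all actives have a fitted effect of over 50% in size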
HTT ATP protect: cytoprotection in Huntington HTT-Q103 PC12 cell model | PC12 HTT-Q103 induced, cytoprotection, ATP luminescence, 40 h | Potency, µM (titrated, usually from 56.4 µM), for inactives: cytoprotection (ATP increase), actives largely listed as activators | hit rate 0.14% among 230,000 | AID 1471; also: % of control where 0% means no effect; nearly all actives have a fitted effect of over 45% in size
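Stable PC12 Q103-GFP cells in serum-supplemented, phenol red-free DMEM; induction by tebufenozide at 100 nM final; compound dose series; cell viability quantified luminescently from ATP.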
L3MBTL1 block: L3MBTL1 (human) inhibition. AID 485360. AlphaScreen L3MBTL1–H3K9me1 peptide binding. Q9Y468. Potency, µM (top dose mostly 57.1 µM), for the others: at the top dose activity, negative = inhibition, hits mostly inhibitors. hit rate 0.66% among 230,000; also: % is scaled to controls: 0 for no effect and ±100 for the full control effect; nearly all actives have a fitted effect of over 60% in size
Target sequence (Q9Y468 whole entry, looked up): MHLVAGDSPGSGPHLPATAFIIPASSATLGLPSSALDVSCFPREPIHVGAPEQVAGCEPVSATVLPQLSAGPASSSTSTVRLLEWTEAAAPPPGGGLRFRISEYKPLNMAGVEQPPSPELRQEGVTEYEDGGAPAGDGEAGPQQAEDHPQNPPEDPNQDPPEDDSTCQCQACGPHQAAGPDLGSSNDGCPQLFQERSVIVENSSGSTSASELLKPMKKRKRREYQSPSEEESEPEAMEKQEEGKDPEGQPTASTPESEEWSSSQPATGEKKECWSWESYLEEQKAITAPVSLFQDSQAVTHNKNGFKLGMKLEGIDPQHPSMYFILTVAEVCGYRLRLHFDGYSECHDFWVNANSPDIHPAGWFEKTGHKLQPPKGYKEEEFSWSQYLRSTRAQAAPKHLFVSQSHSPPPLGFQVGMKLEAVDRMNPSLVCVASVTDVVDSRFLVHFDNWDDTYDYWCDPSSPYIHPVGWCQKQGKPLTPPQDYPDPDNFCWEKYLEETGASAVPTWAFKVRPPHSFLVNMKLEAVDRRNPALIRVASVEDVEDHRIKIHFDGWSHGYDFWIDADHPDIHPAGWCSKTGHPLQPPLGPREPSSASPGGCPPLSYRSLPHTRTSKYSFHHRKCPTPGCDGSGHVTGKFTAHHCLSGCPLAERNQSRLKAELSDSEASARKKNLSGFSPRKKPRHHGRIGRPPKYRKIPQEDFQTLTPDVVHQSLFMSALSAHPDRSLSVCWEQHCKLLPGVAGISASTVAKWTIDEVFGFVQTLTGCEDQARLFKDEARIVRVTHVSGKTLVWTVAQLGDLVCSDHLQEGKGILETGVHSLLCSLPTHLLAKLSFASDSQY
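L3MBTL1 (50 nM) pre-complexed 30 min with biotinylated H3(1-15)K9me1 peptide (75 nM), then compounds added for 30 min at room temperature; AlphaScreen streptavidin donor/nickel chelate acceptor beads (10 ug/mL final) read after 30 min dark incubation.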
HttQ103 aggreg: mutant huntingtin aggregation inhibition; PC12 HttQ103-GFP aggregates, Acumen cytometry, 40 h; Potency, µM (top dose mostly 46.1 µM), for inactives: at the highest dose activity change, negative = inhibition, hits mostly inhibitors; hit rate 1.1% among 220,000; also: % is scaled to controls: 0 for no effect and ±100 for the full control effect; nearly all actives have a fitted effect of over 60% in size
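PC12 cells stably carrying ecdysone-inducible HTT exon 1 Q103–GFP were induced with tebufenozide (100 nM final) and treated with library compounds in titration. GFP aggregates in lysates were counted by laser scanning cytometry.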
Starred values were filed as active, the others as inactive; ? = inconclusive; nt = no result shown; ! = a repeat was not active; [ ] = another dose, or the depositor's remark. Unless noted, calls follow the shape of the dose curve; as a rule, active = well fitted curve in the direction sought with a large enough effect; inconclusive = small, poorly fitted or top-dose-only effect, or another doubt; inactive = no such curve, though single readings can be large; an effect the other way counts as inactive or inconclusive. Potency is read from the fitted curve at half-maximal effect.

SMILES	KDM4E inh	HTT ATP protect	L3MBTL1 block	HttQ103 aggreg
O=C(Nc1nc(-c2cccc([N+](=O)[O-])c2)cs1)C(c1ccccc1)c1ccccc1	-1%	4%[10 µM]	0%	16µM*
CCCCc1ccc(Nc2nc(CCC)cc(=O)[nH]2)cc1	-25%	20%[1.9 µM]	3%	35µM*
S=C(NCCc1ccccc1)Nc1cccc2cnccc12	?	10%[10 µM]	-9%	3.5µM*
CCCn1c(/C=N/Nc2nc3ccccc3[nH]2)nc2ccccc21	?	-9%[10 µM]	?	16µM*
O=C(Oc1ccc(Cl)c2cccnc12)N1CCOCC1	?	-15%	3%	3%
C/C(CCN1CCCc2nc(C)c(C)cc21)=N\O[C@@H](C)CN1CCCc2nc(C)c(C)cc21	nt	16%[10 µM]	nt	nt
CC1=C(C#N)C(NC(=O)C2CCCCC2)(C(F)(F)F)C(=O)N1 (stereo not drawn)	-5%	9%	7%	13%
CCOc1ccc(S(=O)(=O)Nc2cc(Cl)ccc2O)cc1	-2%	16%[10 µM]	0%	22µM*
CCN1/C(=C/C=C/c2oc3ccc(-c4ccccc4)cc3[n+]2CC)Oc2ccc(-c3ccccc3)cc21	7.9µM*	-94%[10 µM]	-89%	0.35µM*
COc1cc(/C=N/n2c(-c3ccccc3)n[nH]c2=S)cc(OC)c1O	-1%	-4%[10 µM]	-7%	-7%[9.22 µM]
O=C1C=C[C@@H](O)[C@@H]2[C@H]3C(=O)N(c4ccc(F)cc4F)C(=O)[C@@H]3CC[C@@H]12	nt	-8%[10 µM]	nt	nt
O=C(CSc1nc2ccccc2o1)N/N=C/c1ccccc1	10%	-12%[10 µM]	6%	0%
Cc1nc(NC2CCCCC2)c2nc(-c3ccccc3)n(CCCN(C)C)c2n1	?	-26%	nt	nt
Cc1cccc(N=C2NC(=O)/C(=C/c3cccn3C)S2)c1C	3%	-12%[10 µM]	-7%	11%[9.22 µM]
COc1ccc(-n2cccc2/C=C2/NC(=O)N(c3cccc(Cl)c3)C2=O)cc1	-15%	-9%[10 µM]	-3%	-1%
COc1cc(/C=C2\COC/C(=C\c3ccc(O)c(OC)c3)C2=O)ccc1O	-11%	-18%[10 µM]	?	6%[9.22 µM]
Cc1[nH]nc2ncc(C(=O)c3ccccc3O)cc12	-2%	20µM*	2%	6.3µM*
CC(C)c1noc2ncc(C(=O)c3cc(Cl)cc(Cl)c3O)cc12	6%	-17%	nt	11µM*
C=CCn1c(CNc2ccccc2)nnc1SCC(=O)N/N=C/c1ccccc1O	14µM*	-49%	-5%	18µM*
OC1CC(c2ccco2)NC2(CCCCC2)C1 (stereo not drawn)	22µM*	-2%[10 µM]	-4%	-12%
COc1cc(/C=C/c2[nH]c(=O)[nH]c(=O)c2[N+](=O)[O-])ccc1OCCC(C)C	-3%	13µM*	nt	?
O=C(NC1CC1)C1=C[C@@H](c2c[nH]c3ccccc23)C[C@@H](OCc2ccc(CO)cc2)O1	25µM*	-17%[10 µM]	nt	-8%[9.22 µM]
Cc1nn(-c2cccc(Cl)c2)c2nc(-c3ccco3)cc(C(=O)O)c12	?	15%	nt	6%
NC(=O)c1sc2nc3c(c(-c4ccc(Cl)cc4)c2c1N)CCCC3	-18%	?	nt	-3%
COC(=O)c1c(C(=O)OC)c2cccc3cc(-c4ccccc4)c4ccc1c4n32	2.5µM*	-15%	nt	2%
SMILES	KDM4E inh	HTT ATP protect	L3MBTL1 block	HttQ103 aggreg
Cc1nn(-c2ccccc2)c(Cl)c1C(=O)NCC(=O)O	-3%	-5%[10 µM]	7%	-6%
Cc1sc2ncnc(N(C)Cc3cccs3)c2c1C	-4%	-4%	nt	?
COc1ccc2cc3c(N)nn(C(=O)c4cccc(F)c4)c3nc2c1	0%	-22%[10 µM]	nt	1µM*
COc1cc(OC)c(-c2c3cc(O)c(=O)cc-3oc3cc(O)c(O)cc23)cc1OC	5µM*	5%[10 µM]	0.79µM*	4µM*
COc1cccc(/C=N\NC(=O)C2C(=O)NCC2c2ccccc2)c1O (stereo not drawn)	28µM*	-48%	13%	11µM*
CCCC(=O)NCCCCNC(=O)CCC	-19%	-7%	-1%	-3%
COc1ccccc1-c1ccc2ncnc(NCCN3CCOCC3)c2c1	nt	8%	nt	nt
CN(C)c1ccc(N2C(=O)CSC2=S)cc1	6.3µM*	7%[10 µM]	?	15%
COc1ccccc1C1OC(=O)CC1C(=O)OC[C@@H]1CCCN2CCCCC12 (stereo partly drawn)	-12%	-2%	nt	nt
COc1cc2c(cc1OC)C(/C=C/c1ccc(OC)c(OC)c1OC)=NCC2	?	-185%	nt	nt
Cc1nn(-c2ccccc2)c(Cl)c1CN(C(=O)CCl)c1ccc(Cl)cc1	8%	-3%[10 µM]	8%	25µM*
O=C1C=CC2=C3c4cc(O)c(O)cc4CC3(O)COC2=C1O (stereo not drawn)	2µM*	5%[1.9 µM]	nt	nt
CO[C@@H]1COC(=O)[C@H](C)NC(=O)[C@@H](C)COC(=O)[C@H](C)NC(=O)C/C=C\[C@H]1C	nt	-4%[10 µM]	nt	nt
CC1(C)S[C@@H]2[C@H](NC(=O)COc3ccccc3)C(=O)N2[C@H]1C(=O)O	nt	?	nt	5%
CC1CCC2C(=O)N3C(CCC(C)C3c3ccccc3Br)C(=O)N2C1c1ccc(C#CCN(C)C)cc1 (stereo not drawn)	nt	0%[10 µM]	nt	nt
CCc1c(C)nc2ncnn2c1NCCc1ccc(OC)c(OC)c1	0%	18%[10 µM]	9%	10µM*
CCCCC/C=C\C/C=C\C/C=C\C=C\C(O)CCCC(=O)O (stereo not drawn)	1%	-12%	nt	nt
Cc1cccc(C(=O)NNC(=O)c2ccc(F)cc2)c1	3%	19%[10 µM]	4%	-13%
Cc1cc(C)cc(N2C(=O)CC(Sc3ncn[nH]3)C2=O)c1 (stereo not drawn)	1.3µM*	4%[10 µM]	8%	-2%[9.22 µM]
CC(=O)N(Cc1ccc(F)cc1)C1=C(NCCc2ccccc2)C(=O)c2ccccc2C1=O	?	-157%	nt	7.1µM*
COc1ccc2c(c1)C(c1ccc(C)cc1)CC(=O)O2 (stereo not drawn)	nt	-48%[96.6 µM]	nt	nt
COc1ncc2nc(-c3cn(C)c4ccccc34)c(=O)n(-c3ccccc3)c2n1	nt	26%	nt	nt
COc1cc(NC(=O)c2cc3ccccc3cc2O)c(OC)cc1Cl	?	-30%[10 µM]	nt	-26%[9.22 µM]
NC1=NS(=O)(=O)NC1c1ccc(F)cc1 (stereo not drawn)	0%	3.5µM*	nt	-3%
Nc1c(-c2ccccc2)nc(Cl)nc1-c1ccccc1	?	-6%	24%	15%
SMILES	KDM4E inh	HTT ATP protect	L3MBTL1 block	HttQ103 aggreg
CC(=O)Nc1ccc(NC2=C/C(=N/S(=O)(=O)c3cccs3)c3ccccc3C2=O)cc1	43%	nt	?	5.6µM*
COc1cc(/C=N/n2c(-c3ccccc3)n[nH]c2=S)ccc1O	25µM*	-10%[10 µM]	-12%	16%[9.22 µM]
O=C(CSc1nncs1)N1c2ccccc2Sc2ccccc21	1%	-7%[1.9 µM]	-6%	-18%
CO[C@@H]1[C@@H]2OP(=O)(O)OC[C@H]2O[C@H]1n1c(Sc2ccc(Cl)cc2)nc2c(N)ncnc21	nt	-67%	nt	nt
c1ccc(-c2nc(-c3ccccc3)c(NC3CCCCC3)o2)cc1	-1%	28%	nt	nt
CCc1cc(OCCCSc2nc(C)cc(=O)[nH]2)ccc1Cl	1%	6%	nt	35µM*
CCC(C)Oc1ccc(/C=C/c2[nH]c(=O)[nH]c(=O)c2[N+](=O)[O-])cc1OC (stereo not drawn)	0%	-9%	nt	19%

Assay outcomes deposited in PubChem by National Center for Advancing Translational Sciences (NCATS).
